Assay outcomes (PubChem BioAssay)
Compounds with a hit are over-represented: about 1.5% of the library has one in this group of screens.
Casp6 inh: human caspase-6 inhibitors, primary screen, biochemical, VEID-R110 fluorescence, single point, set 2. P55212. purified caspase-6, Z-VEID-R110 cleavage fluorescence. inhibition, % at 12.5 µM. 350,000 compounds, 0.53% hits;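 active means mean inhibition across replicates at least about 35%, with every replicate also reaching that limit, limit read from the data; inconclusive means only one of the two criteria met; inactive means neither criterion met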
NSD2 HMT inh: NSD2 histone methyltransferase inhibitors, primary screen, biochemical, AlphaScreen, single concentration, set 2; 310,000 compounds, 0.54% hits; inhibition, % at 12.5 µM; Histone-lysine N-methyltransferase NSD2 (Homo sapiens), O96028; NSD2 peptide methylation, 120 min; in the data active means inhibition above about 50%
MLL AF4-AF9 inh: inhibitors of AF4 peptide binding to AF9, primary screen, biochemical, AlphaScreen, biotin-AF4 peptide, FLAG-AF9, single point; 350,000 compounds, 0.47% hits; AID 651704, 2012; Protein AF-9 (Homo sapiens), P42568; inhibition, % at 10 µM;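 active means every replicate reaching a set inhibition limit, whatever the replicate mean, cut at about 25% in these data; inconclusive means mean inhibition reaches that limit but some replicates miss it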
miR122 inh: miR-122 Renilla sensor signal increase in Huh7, primary screen, miR-122 inhibitor project, cell-based, single point, plate reader; 340,000 compounds, 0.3% hits; activation (reporter increase), % at 12.5 µM; Huh7 miR-122 Renilla luciferase sensor, 48 h; neutral wells = 0, positive control = 100;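 active means mean replicate activation score at least 90 and every replicate individually at or above 90; inconclusive means only one of the two criteria met; inactive means neither criterion met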;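 further: higher luciferase means less miR-122 activity so hits act as miR-122 inhibitors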
RAD52 inh: RAD52 DNA annealing inhibitors, primary screen, biochemical, FRET, single point, set 2; DNA repair protein RAD52 homolog (Homo sapiens), P43351; recombinant RAD52 DNA annealing, FRET fluorescence; inhibition, % at 18.7 µM; 360,000 compounds, 0.46% hits; AID 651710, 2012;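 active means every replicate showing at least 50% inhibition; inconclusive means mean inhibition at least 50% but not in every replicate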
AlphaScreen intf: AlphaScreen signal interference counter-screen, dose response, artefact control, biochemical, cherry-picked samples, luminescence; shares compounds with MLL AF4-AF9 inh; AC50, µM (series often up to 12 µM); 530 compounds, 45% hits; AID 720494, 2013; cut-off not given, nearly all actives have AC50 up to about 14 µM
Numbers stand for hits; 0 = inactive; ? = inconclusive; - = no result shown.

SMILES	Casp6 inh	NSD2 HMT inh	MLL AF4-AF9 inh	miR122 inh	RAD52 inh	AlphaScreen intf
CCC(=O)N1CCC2(CC1)CN[C@H](CO)c1c2c2ccc(OC)cc2n1C	0	-	0	-	0	-
COc1ccc2nc3ccccc3nc2c1N	0	0	?	0	0	12µM
CC(C)=CCc1cc(-c2oc3cc(O)cc(O)c3c(=O)c2O)ccc1O	0	-	35.1	0	0	0
CCOC(=O)C1CCN(Cc2cn[nH]c2-c2ccc(C)cc2)CC1	-	0	-	-	-	-
Cc1ccccc1NC(=O)Cn1nnc(C(=O)NCc2ccco2)c1N	0	0	0	0	0	-
COc1cc(OC)c2c(c1C(CCN1CCOCC1)c1ccc(N(C)C)cc1)OC(=O)CC2c1ccc(N(C)C)cc1 (configuration not stated)	0	-	65	0	0	13µM
COc1ccc(CN(C)C[C@@H]2Oc3ccc(NC(=O)Cn4cnnn4)cc3C(=O)N([C@H](C)CO)C[C@H]2C)cc1	0	-	0	0	0	-
COc1ccc2ccccc2c1-c1sc(Nc2ccccc2)n[n+]1-c1ccc(F)cc1	0	-	43.1	0	0	0
CCCNC(=O)N1C[C@@H](O)COC[C@@H]2O[C@H](CC(=O)NCc3ccc(Cl)c(Cl)c3)CC[C@H]21	0	-	0	0	0	-
Fc1ccc(-[n+]2nc(Nc3ccccc3)sc2-c2c(Cl)cccc2Cl)cc1	0	-	33.8	0	0	0
COC(=O)C(CC#Cc1ccc2c(c1)[C@]1(C(=O)N2)[C@H](c2ccccc2OCCO)N2[C@H](c3ccccc3)[C@H](c3ccccc3)OC(=O)[C@H]2[C@@H]1C(=O)N1CCc2cc(OC)c(OC)cc2C1)C(=O)OC	0	-	0	-	0	-
CCCN1[C@@H]2c3ccc(-c4ccncc4)c(=O)n3C[C@@H]2[C@@H](CO)[C@@H]1C(=O)OC	0	-	0	-	0	-
COc1ccc(NCc2nn(CC(=O)c3ccc(Br)cc3)c3[n+]2CCCCC3)cc1	0	0	30.1	-	0	0
Cc1ccc(S(=O)(=O)Nc2ccc3c(c2)C(=O)N([C@H](C)CO)C[C@H](C)[C@H](CN(C)Cc2ccc(C(=O)O)cc2)O3)cc1	0	-	0	0	0	-
CCN(CCCNc1cc2c(c(N)c1S(=O)(=O)O)C(=O)c1ccccc1C2=O)c1ccccc1	0	-	61.3	-	0	7.64µM
COc1cc(OC)c2c(-c3ccccc3)cc(=O)oc2c1C(CCN1CCCCC1)c1ccc(N(C)C)cc1 (configuration not stated)	-	-	-	0	-	-
COc1ccc(NC(=O)Nc2ccc3c(c2)C(=O)N([C@@H](C)CO)C[C@H](C)[C@H](CN(C)C(=O)c2ccccc2)OCCCC[C@H](C)O3)cc1	0	-	0	0	0	-
Cn1ccc2c(/C=C/c3ccc(F)cc3)cc3c(c21)C1CCC3C1 (configuration not stated)	0	-	43.7	0	0	0
COc1ccc(N2CCN(CCCNC(=O)CCC(=O)N3CCOc4ccc(Cl)cc43)CC2)cc1	0	0	38.4	0	0	12µM
O=[N+]([O-])c1ccccc1/C=C/C=N/N1CCCCC1	0	0	26.5	-	0	12.9µM
Cc1ncc(CO)c(/C=N/NC(=S)Nc2ccc(Cl)c(Cl)c2)c1O	0	-	30	-	0	13µM
CN=c1scc(-c2ccc(OC)cc2)n1/N=C(\C)c1cccnc1	0	0	48	-	0	11µM
CCc1csc(N2[C@H](CO)[C@H](c3ccccc3)[C@@H]2CNCCOC)n1	-	-	-	0	-	-
COc1ccc(C)cc1Nc1n[n+](-c2ccccc2)c(-c2c(Cl)cccc2Cl)s1	0	-	45.2	-	0	0
COc1cc(OC)c2c(-c3ccccc3)cc(=O)oc2c1C(CCN1CCCCC1)c1ccc2c(c1)OCO2 (configuration not stated)	0	-	36	0	0	0
SMILES	Casp6 inh	NSD2 HMT inh	MLL AF4-AF9 inh	miR122 inh	RAD52 inh	AlphaScreen intf
CN(C)c1cc2c3ccccc3n(C)c2cc1N	0	0	27.7	0	0	0
CN(C)c1ccc(C=c2c3cc(O)ccc3n3c2cc(-c2ccccc2)[n+]3C)cc1	95.2	0	77.8	-	0	2.46µM
CN(C)C(=O)C[C@H]1CC[C@H]2[C@@H](COc3ccc(NC(=O)C4CCC4)cc3C(=O)N2C)O1	0	-	0	-	0	-
COc1cc(F)c(C2=CC(=O)C[C@H](c3ccc4c(c3)OCO4)C2)cc1F	0	-	0	0	0	-
CCOc1cc(N2CCOCC2)c(OCC)cc1NC(=O)c1ccc2ccccc2n1	0	0	37.6	-	0	0
CS(=O)(=O)N1CC2(C1)[C@@H](c1ccccc1)[C@H](CO)N2C(=O)C1CCC1	0	-	0	-	0	-
CCOc1ccc(NCc2cccn2-c2nnc(N3CCC(C(=O)NCCCN4CCCCC4CC)CC3)s2)cc1 (configuration not stated)	0	0	38.2	0	0	10.5µM
Oc1c(C(Nc2cccc(C(F)(F)F)c2)c2ccncc2)ccc2cccnc12 (configuration not stated)	0	-	33.4	-	0	4.76µM
CCN(CC)c1ccc(C(=C2C=CC(=[N+](CC)CC)C=C2)c2ccc(S(=O)(=O)O)cc2S(=O)(=O)[O-])cc1	0	0	60	0	0	7.9µM
COc1ccc(N2CCC(CNC(=S)Nc3ccc(C)cc3C)C2)cc1 (configuration not stated)	0	0	?	0	0	0
O=[N+]([O-])c1ccc2c(c1Nc1ccccc1)=NC1(CCCCC1)N=2	-	0	-	0	-	-
CN(CCc1ccccc1)C(=O)c1ccc(NC(=O)Cc2ccc(NC(=O)C3CCN(C(=O)C4CCCC4)CC3)cc2)cc1	0	-	33	0	0	0
CCc1cccc(NS(=O)(=O)c2ccc3c(c2)oc(=O)n3C)c1	-	0	-	0	-	-
C[C@H](CO)N1C[C@H](C)[C@H](CN(C)C(=O)C2CCCCC2)Oc2ncc(C#CC3CCCC3)cc2C1=O	0	-	0	0	0	-
CCCCOc1ccc2c(c1)C(=O)c1cc(O)ccc1-2	0	0	33.2	-	0	0
CCOc1cccc2sc(=NC(=O)c3ccco3)n(CC(=O)OC)c12	0	0	0	0	0	-
CCNC(=O)Nc1ccc2c(c1)C(=O)N(C)[C@@H]1CC[C@H](CC(=O)NCc3ccc(F)cc3)O[C@@H]1CO2	0	-	0	0	0	-
CCC(=O)N(C)C[C@H]1Oc2cc(C#Cc3ccncc3)ccc2S(=O)(=O)N([C@@H](C)CO)C[C@@H]1C	0	-	?	0	0	0
COc1ccc(S(=O)(=O)/N=C2\C=C(Nc3ccc(O)cc3)C(=O)c3ccccc32)cc1	78.2	50.9	40.6	0	0	2.69µM
CCOc1ccc(N=c2scc(-c3ccccc3)n2CCO)cc1	0	0	0	0	0	-
CCOC(=O)C1=C(C)Nc2nc3ccccc3n2C1c1ccc(O)cc1 (configuration not stated)	0	0	0	-	0	-
CN1[C@@H]2c3cccc(=O)n3C[C@@H]2[C@@H](CO)[C@@H]1C(=O)NCC1CCCCC1	0	-	0	0	0	-
